Assay [1] is described as follows: TOX21_p53_BLA_p2_viability: Viability Assessment in the Tox21 HCT-116 p53 Agonism Beta-lactamase Assay, Phase 2 (AID 2283591).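 Note: compound exposure lasted 16 h at 37 °C; actives lower the ATP signal meaning cytotoxicity.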 Summed up: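 HCT-116 p53-bla cells (4000/well) rested 5 h at 37C, then received compounds in DMSO (217-fold dilution) for 16 h at 37C, 5% CO2. After the CCF4 read, CellTiter-Glo was added; ATP luminescence was read after 30 min at room temperature.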

Assay [2] has as its target Cellular tumor antigen p53 (Homo sapiens) (UniProt P04637). Kind of assay: TOX21_p53_BLA_p2_ratio: Tox21 HCT-116 p53 Agonism Beta-lactamase Assay, Ratio, Phase 2 (AID 2283592). Summed up: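 DMSO-normalized, positive-direction endpoint derived from the 460 nm/530 nm FRET ratio in HCT116 p53 beta-lactamase reporter cells exposed 16 h at 37C and loaded with CCF4-AM for 2 h.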

The nature of assay [3]: TOX21_p53_BLA_p3_viability: Viability Assessment in the Tox21 HCT-116 p53 Agonism Beta-lactamase Assay, Phase 3 (AID 2283593).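 Note: cells exposed to compound for 16 h before reading.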 In outline:
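HCT-116 cells (4000/well) rested 5 h at 37C, then got DMSO compounds by pin tool (217-fold dilution) for 16 h at 37C, 5% CO2. After the bla read, CellTiter-Glo was added and luminescence read at 30 min, room temperature.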

For assay [4], the target named is Cellular tumor antigen p53 (Homo sapiens) (UniProt P04637). Kind of assay: TOX21_p53_BLA_p3_ratio: Tox21 HCT-116 p53 Agonism Beta-lactamase Assay, Ratio, Phase 3 (AID 2283596). Summed up:
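Cells were seeded at 4000/well, rested 5 h at 37C, then dosed with DMSO compound solutions (217-fold dilution) for 16 h. CCF4-AM substrate was loaded for 2 h at room temperature, and the 460/530 nm emission ratio was fitted for gain of signal versus DMSO.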

The nature of assay [5]: TOX21_p53_BLA_p4_viability: Viability Assessment in the Tox21 HCT-116 p53 Agonism Beta-lactamase Assay, Phase 4 (AID 2283597).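 Note: hits lower the luminescence signal meaning cytotoxicity.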 In outline:
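In this multiplexed secondary endpoint, HCT116 cells (4000 per well, compound at 5 h, 16 h treatment) received CellTiter-Glo after the beta-lactamase read. Luminescence after 30 min RT reflects ATP, and falling signal marks cytotoxicity.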

Assay [6] has as its target Cellular tumor antigen p53 (Homo sapiens) (UniProt P04637). Description: TOX21_p53_BLA_p5_ratio: Tox21 HCT-116 p53 Agonism Beta-lactamase Assay, Ratio, Phase 5 (AID 2283599). In outline:
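HCT-116 cells carrying a p53-inducible beta-lactamase reporter were seeded at 4000 cells/well and dosed after 5 h with compound in DMSO (217-fold dilution). After 16 h at 37C, CCF4-AM substrate was added for 2 h, and the 460/530 nm emission ratio was scored as gain-of-signal versus DMSO.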

A short description of assay [7]: TOX21_p53_BLA_p5_viability: Viability Assessment in the Tox21 HCT-116 p53 Agonism Beta-lactamase Assay, Phase 5 (AID 2283600). Summed up: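 Here cell health was gauged by ATP levels in wells holding 4000 cells, each treated 16 h with DMSO-delivered compounds at 217-fold dilution; reduced luminescence marked toxicity.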
Assay [8] has as its target Cellular tumor antigen p53 (Homo sapiens) (UniProt P04637). Description: TOX21_p53_BLA_p4_ratio: Tox21 HCT-116 p53 Agonism Beta-lactamase Assay, Ratio, Phase 4 (AID 2283601). In outline:
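HCT116 cells carrying an inducible beta-lactamase reporter were plated at 4000 cells/well, rested 5 h, then exposed to compounds in DMSO (217-fold dilution) for 16 h at 37C. CCF4-AM substrate was loaded 2 h at room temperature; 460/530 nm emission ratio scored gain-of-signal versus DMSO.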

The target of assay [9] is Estrogen receptor (Homo sapiens) (UniProt P03372). Kind of assay: NVS_NR_hER: NovaScreen (NVS) Nuclear Receptor Binding Assay for human Estrogen Receptor (ER) (AID 2283348). Summed up: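 Radiodetection of ligand displacement in a lysate-based, cell-free format using MCF7 extracts, read at 18 hours. Duplicate 25 uM primary testing, then concentration series for actives.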
Sequence of Estrogen receptor (Homo sapiens) (P03372 whole entry, looked up): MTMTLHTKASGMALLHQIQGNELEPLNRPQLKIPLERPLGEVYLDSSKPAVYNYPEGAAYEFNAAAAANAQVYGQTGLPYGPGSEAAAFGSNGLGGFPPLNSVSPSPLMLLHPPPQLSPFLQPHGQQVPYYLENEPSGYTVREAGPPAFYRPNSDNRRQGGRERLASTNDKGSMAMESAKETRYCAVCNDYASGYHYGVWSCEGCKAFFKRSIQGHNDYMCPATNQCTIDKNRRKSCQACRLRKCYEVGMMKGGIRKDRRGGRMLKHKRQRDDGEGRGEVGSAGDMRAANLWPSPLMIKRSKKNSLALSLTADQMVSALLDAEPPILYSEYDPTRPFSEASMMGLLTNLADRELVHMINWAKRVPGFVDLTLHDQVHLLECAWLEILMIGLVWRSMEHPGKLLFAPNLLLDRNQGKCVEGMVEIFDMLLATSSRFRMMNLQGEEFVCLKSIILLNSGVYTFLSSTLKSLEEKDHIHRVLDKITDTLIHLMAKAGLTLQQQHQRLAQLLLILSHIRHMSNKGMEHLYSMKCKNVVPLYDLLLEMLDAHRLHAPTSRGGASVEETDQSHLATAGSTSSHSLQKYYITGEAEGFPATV

SMILES strings stand for the structures. “And” between values parts separate entries of the source, which are not always exact repeats. Equal values may be shown once. Inconclusive results are not listed. More than one record can exist for a structure, and the calls need not agree. The source made the active and inactive calls. Rule for the calls: active = hit-call score of the fitted dose curve at least 0.9, where 1 is the maximum; inconclusive = response in the unintended direction; inactive = score below 0.9.

Sequence of Cellular tumor antigen p53 (Homo sapiens) (P04637 whole entry, looked up): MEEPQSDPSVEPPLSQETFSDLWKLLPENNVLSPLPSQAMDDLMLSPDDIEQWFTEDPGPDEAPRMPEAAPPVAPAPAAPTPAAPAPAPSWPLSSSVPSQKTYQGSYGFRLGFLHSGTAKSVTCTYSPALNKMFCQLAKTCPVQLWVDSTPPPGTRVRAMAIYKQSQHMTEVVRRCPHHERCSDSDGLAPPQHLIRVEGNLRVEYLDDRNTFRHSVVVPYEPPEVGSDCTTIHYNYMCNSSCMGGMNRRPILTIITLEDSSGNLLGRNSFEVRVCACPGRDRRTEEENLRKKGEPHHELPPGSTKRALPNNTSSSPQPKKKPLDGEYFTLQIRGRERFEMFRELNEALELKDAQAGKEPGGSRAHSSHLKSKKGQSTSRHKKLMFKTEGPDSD

Usually AC50 stands for the midpoint of the concentration-response curve, whichever way the signal moves. For the molecule `CCCCCCCCCCCCCCCCCCOCC(COP(=O)([O-])OCC[N+](C)(C)C)OC` (configuration not stated), the half-maximal activity concentration (AC50) in assay [1] was 36.3 µM (active); in assay [2], 43.6 µM (active).

As for `CC(=O)Oc1ccccc1C(=O)Nc1ncc([N+](=O)[O-])s1`, the AC50 in assay [1] is 10.7 µM (active); in [2] it was 2.61 µM (active) and 14.1 µM (active); in [3], 4.46 µM (active) and 6.54 µM (active); in [4], 1.19 µM (active) and 15.5 µM (active); in assay [5], 12.7 µM (active); in assay [6] it was 3.18 µM (active) and 22.4 µM (active). The values for the AC50 in assay [7] and in assay [8] were 10.7 µM (active) and 5.33 µM (active), respectively. The molecule was classed as inactive in [1], in assay [5], in [7] and in assay [8].

On to `Cc1oc(C)c(C(=O)Nc2ccccc2)c1C`, for which the outcome in assay [9], in assay [1], in assay [2], in assay [3], in [4] and in [5] was inactive. The outcome in assay [6], in [7] and in assay [8] was inactive.

Regarding `C[C@@H]1[C@H](O)[C@@H](C)/C=C/C=C/C=C/C=C/C=C/C=C/C=C/[C@H](O[C@@H]2O[C@H](C)[C@@H](O)[C@H](N)[C@@H]2O)C[C@@H]2O[C@](O)(C[C@@H](O)C[C@@H](O)[C@H](O)CC[C@@H](O)C[C@@H](O)CC(=O)O[C@H]1C)C[C@H](O)[C@H]2C(=O)O`, in [1], the AC50 is 72.4 µM (active). The molecule was called inactive in assay [1], in assay [2], in [3], in assay [4], in [6] and in assay [7]. Further, the outcome in [8] was inactive.

As to `CNCCC(Oc1ccc(C(F)(F)F)cc1)c1ccccc1` (configuration not stated), the AC50 in [1] is 68.1 µM (active); in assay [3], 74 µM (active); in assay [5] it was 67.3 µM (active) and 33.8 µM (active); in assay [7], 73.2 µM (active). Also, the molecule was classed as inactive in assay [1], in assay [2], in assay [3], in assay [4], in assay [6] and in assay [7]. In addition, in assay [8], the result was inactive.

Take `CCOc1nc2cccc(C(=O)OC(C)OC(=O)OC3CCCCC3)c2n1Cc1ccc(-c2ccccc2-c2nn[nH]n2)cc1` (configuration not stated): the result in [9] was inactive. Also, the AC50 in assay [1] is 8.23 µM (active); in [2], 14 µM (active); in assay [3] it was 13 µM (active); in assay [4], 34 µM (active); in [5], 13.4 µM (active); in assay [6] it was 15.7 µM (active). The figures for the AC50 in [7] and in assay [8] were 7.02 µM (active) and 24.4 µM (active), respectively.

In the case of `CC(=O)O[C@]1(C(C)=O)CC[C@H]2[C@@H]3C=C(Cl)C4=CC(=O)CC[C@]4(C)[C@H]3CC[C@@]21C`, the result in assay [1], in [2], in assay [3], in assay [4], in [5] and in [6] was inactive. The molecule was called inactive in assay [7] and in assay [8]. For the same molecule, the AC50 in assay [2] is 43.1 µM (active); in [4], 72.5 µM (active); in [5], 21.8 µM (active); in [8], 38 µM (active).

On to `CON=C1C[C@]2(C[C@@H]3C[C@@H](C/C=C(\C)C[C@@H](C)/C=C/C=C4\CO[C@@H]5[C@H](O)C(C)=C[C@@H](C(=O)O3)[C@]45O)O2)O[C@H](/C(C)=C/C(C)C)[C@H]1C`, for which the AC50 in assay [1] is 8.61 µM (active) and 8.38 µM (active); in assay [2], 21 µM (active); in assay [3], 17.2 µM (active) and 13.8 µM (active); in [4] it was 35.2 µM (active) and 21.3 µM (active); in assay [5], 9.09 µM (active) and 8.73 µM (active); in assay [6], 22 µM (active). In addition, the AC50 in assay [7] is 17.3 µM (active) and 10.7 µM (active); in assay [8], 18.8 µM (active). Moreover, the result in [2], in assay [6] and in [8] was inactive.

`CC(C)(C)c1ccc(C(O)CCCN2CCC(C(O)(c3ccccc3)c3ccccc3)CC2)cc1` (configuration not stated): the AC50 in [1] is 34.4 µM (active); in assay [2] it was 42.7 µM (active); in [3], 37.9 µM (active) and 31.8 µM (active); in [4], 43.3 µM (active) and 39.2 µM (active); in [5], 32.4 µM (active); in assay [8], 42.2 µM (active). Besides, the molecule was classed as inactive in assay [1], in [5], in assay [6], in assay [7] and in assay [8].

For `CCN(CC)CCOC(=O)C(c1ccccc1)c1ccccc1`, in assay [1], the call was inactive.

`C=CCN1CCc2nc(N)sc2CC1`: the call in assay [1] and in assay [2] was inactive.

In the case of `CCC(=O)C(=O)CC`, the molecule was called inactive in assay [1], in assay [2], in assay [3], in assay [4], in [5] and in assay [6]. Also, the result in assay [7] and in assay [8] was inactive.

As for `CC1(C)[C@@H](O)CC[C@]2(C)[C@H]3C(=O)C=C4[C@@H]5C[C@@](C)(C(=O)O)CC[C@]5(C)CC[C@@]4(C)[C@]3(C)CC[C@@H]12`, the molecule was called inactive in [1], in assay [2], in assay [3], in assay [4], in [5] and in assay [6]. Moreover, the result in [7] and in assay [8] was inactive. Besides, the AC50 in assay [3] was 61.4 µM (active) and 22.5 µM (active); in assay [4], 46.4 µM (active); in assay [6], 43.1 µM (active); in assay [7] it was 30.6 µM (active) and 33.5 µM (active).

With `CCC[C@@H]1C[C@@H](C(=O)N[C@@H]([C@H]2O[C@H](SC)[C@H](O)[C@@H](O)[C@H]2O)[C@@H](C)O)N(C)C1`, the outcome in assay [1], in [2], in [3] and in [4] was inactive.

`CC=CC(=O)CCCC`: the result in [1], in assay [2], in assay [3], in [4] and in assay [5] was inactive.

Take `CC(C)[C@H](N)C(=O)OCCOCn1cnc2c(=O)[nH]c(N)nc21`: the outcome in assay [1], in [2], in assay [3], in [4] and in assay [5] was inactive.

On to `C[N+]1(CC2COC(c3ccccc3)(c3ccccc3)O2)CCCCC1` (configuration not stated), for which the molecule was classed as inactive in [1], in [2], in assay [3], in [4] and in assay [5].

With `COc1cc(/C=C/C(=O)O[C@H]2CC[C@]34C[C@]35CC[C@]3(C)[C@@H]([C@H](C)CCC=C(C)C)CC[C@@]3(C)[C@@H]5CC[C@H]4C2(C)C)ccc1O`, the result in [1], in [2], in [3], in assay [4], in [5] and in assay [6] was inactive. Besides, the result in assay [7] was inactive. In addition, the AC50 in [3] is 26.8 µM (active); in assay [4], 23 µM (active); in assay [6], 13.3 µM (active); in [8], 6.07 µM (active).

`COC1=C(OC)C(=O)C(C/C=C(\C)CC/C=C(\C)CC/C=C(\C)CC/C=C(\C)CC/C=C(\C)CC/C=C(\C)CC/C=C(\C)CC/C=C(\C)CC/C=C(\C)CCC=C(C)C)=C(C)C1=O`: the molecule was called inactive in assay [1], in assay [2], in assay [3], in assay [4], in assay [5] and in assay [6]. Also, the outcome in [7] and in assay [8] was inactive. The AC50 in assay [4] is 42.8 µM (active).

With `C#C[C@]1(OC(C)=O)CC[C@H]2[C@@H]3CCC4=C[C@@H](OC(C)=O)CC[C@@H]4[C@H]3CC[C@@]21C`, the AC50 in assay [1] was 36.9 µM (active) and 34.4 µM (active); in [3], 37.3 µM (active); in assay [6], 43 µM (active); in [7], 36.7 µM (active). For the same molecule, the result in assay [2], in [3], in assay [4], in assay [5], in [6] and in assay [7] was inactive. For the same molecule, the outcome in assay [8] was inactive.

On to `CSc1ccc2c(c1)N(CCC1CCCCN1C)c1ccccc1S2` (configuration not stated), for which the AC50 in [1] is 37 µM (active) and 75.4 µM (active); in assay [2] it was 43.6 µM (active) and 79 µM (active); in assay [3] it was 73 µM (active); in [5] it was 35.8 µM (active) and 59.3 µM (active); in [6], 43.3 µM (active) and 86 µM (active); in assay [7] it was 43.8 µM (active) and 85.2 µM (active). Also, the AC50 in assay [8] is 43.4 µM (active) and 82.3 µM (active). Besides, the molecule was called inactive in [3] and in assay [4].

As for `CC(COc1ccccc1)N(CCCl)Cc1ccccc1` (configuration not stated), the molecule was called inactive in assay [1], in assay [2], in assay [3], in assay [4], in [5] and in assay [6]. The result in [7] and in [8] was inactive. Besides, the AC50 is 54.6 µM (active) and 79.1 µM (active) in [3]; 23.1 µM (active) in [4].

The values are drawn from PubChem BioAssay (EPA / NIEHS).
